Measured values reported in the supplement of paper PMC10127200.
Structures can show the parent of a compound that is named as a salt.

Key:
Experiment in all cases: Euclidean distance of Cell Painting phenotypic profile (signed KS, 77 features) to DMSO centroid (dimensionless distance); 5 or 10 uM (library dependent); higher = stronger phenotypic change vs DMSO (phenoactivity)
Settings in all cases: 48 h
786-O = test system: 786-O
Summary of the method: (§1)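 Five cancer lines, together with a healthy fibroblast line, received library compounds for 48 h at a library-dependent 10 or 5 uM and 0.1% DMSO final. Harmony then derived 77 features from confocal 20X images (9 fields/well) of the stained cells, scoring each as a signed Kolmogorov-Smirnov statistic against same-plate vehicle wells. After plate-position correction, correlation weighting and replicate averaging at the top dose, phenoactivity was taken as each profile's Euclidean distance to the median vehicle profile.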

A549 = test system: A549
Summary of the method: as §1

DU145 = test system: DU145
Summary of the method: as §1

FB = test system: FB
Summary of the method: as §1

HEPG2 = test system: HEPG2
Summary of the method: as §1

OVCAR4 = test system: OVCAR4
Summary of the method: as §1

SMILES	Euclidean distance (786-O)	Euclidean distance (A549)	Euclidean distance (DU145)	Euclidean distance (FB)	Euclidean distance (HEPG2)	Euclidean distance (OVCAR4)
O=C(O)c1ccc2nc(-c3cc(Cl)cc(Cl)c3)oc2c1 [Tafamidis]	1.52	0.941	1.1	0.77	0.971	1.21
CCCCC(CC)CN1CN(CC(CC)CCCC)CC(C)(N)C1 (stereo not drawn) [Hexetidine]	0.942	4.33	6.71	2.79	0.954	5.33
Cc1cccc(Nc2nc(-c3ccncc3)cs2)c1	3.35	3.77	4.06	3.02	1.11	1.73
CC(C)(C)NCC(O)COc1cccc2c1CCC(=O)N2 (stereo not drawn) [Carteolol HCl]	1.14	0.612	0.836	1.22	0.541	2.01
Cc1cc(/C=C/C#N)cc(C)c1Nc1ccnc(Nc2ccc(C#N)cc2)n1 [Rilpivirine]	1.85	2.11	1.55	1.69	0.573	0.925
O=C1Nc2ccc(CN3C(=O)CSC3=O)cc2/C1=C/c1cc(CN2CCOCC2)c[nH]1	1.07	1.06	0.896	1.11	0.385	0.658
CNC(=O)CN1CCC(Oc2cc3c(Nc4cccc(Cl)c4F)ncnc3cc2OC)CC1 [Sapitinib (AZD8931)]	1.67	3.03	2.21	2.79	1.18	3.03
O=C(O)CCCc1cc2cc(Cl)ccc2n1S(=O)(=O)c1ccc2ncsc2c1 [Lanifibranor(IVA-337)]	0.7	0.787	0.862	0.874	0.544	1.53
C=CCc1ccc(O)c(OC)c1 [Eugenol]	0.982	1.21	0.897	0.958	0.497	1.51
CCC1=C(C)CN(C(=O)NCCc2ccc(S(=O)(=O)NC(=O)N[C@H]3CC[C@H](C)CC3)cc2)C1=O [Glimepiride]	1.39	0.608	0.621	0.992	0.508	0.801
Nc1nc2c(ncn2COCCO)c(=O)[nH]1 [Aciclovir]	1.1	1.17	1.08	1.32	1.25	1.37
N[C@@H](Cc1cc(I)c(Oc2cc(I)c(O)c(I)c2)c(I)c1)C(=O)O [L-Thyroxine]	1.38	1.12	1.19	0.961	0.718	1.45
Cc1cc(Nc2ccc(NC(=O)c3ccc(Nc4ccnc5ccccc45)cc3)cc2)nc(N)n1	1.66	3.02	1.42	5.18	0.532	3.29
C[C@@H]1O[C@@H](OC[C@H]2O[C@@H](Oc3c(-c4ccc(OCCO)c(OCCO)c4)oc4cc(OCCO)cc(O)c4c3=O)[C@H](O)[C@@H](O)[C@@H]2O)[C@H](O)[C@H](O)[C@H]1O [Troxerutin]	1.35	0.502	0.751	0.834	0.509	0.81
O=C(O)CCCCCCCC(=O)O [Azelaic acid]	0.8	1.26	0.798	0.728	0.834	0.801
CC[C@H]1[C@@H](O)[C@@H]2[C@H](CC[C@]3(C)[C@@H]([C@H](C)CCC(=O)O)CC[C@@H]23)[C@@]2(C)CC[C@@H](O)C[C@@H]12 [Obeticholic Acid]	0.797	0.614	0.878	0.944	0.851	0.844
O=C(O)[C@@H]1CCCN1 [L-Proline]	1.26	0.98	1.37	1	0.823	0.766
CCCCC1OC(=O)c2ccccc21 (stereo not drawn) [3-n-Butylphathlide]	1.36	0.948	0.834	1.38	0.575	1.15
C=C1CC[C@H]2C(=C)CC[C@H]3C(=C)C(=O)O[C@@H]3[C@@H]12 [Dehydrocostus Lactone]	6.1	3.77	7.43	3.32	3.68	2.97
CC[C@@H](Nc1c(Nc2cccc(C(=O)N(C)C)c2O)c(=O)c1=O)c1ccc(C)o1	1.24	0.692	0.995	0.605	0.633	0.96
CCS(=O)(=O)Nc1ccc2c(c1)/C(=C(/Nc1ccc(CN3CCCCC3)cc1)c1ccccc1)C(=O)N2 [Hesperadin]	3.36	3.8	2.47	3.41	2.69	3.25
NCc1ccc(S(N)(=O)=O)cc1 [Mafenide hydrochloride]	1.35	0.84	0.784	0.654	0.629	1.46
Cc1ccc(NS(=O)(=O)c2cccc(C#N)c2)c2[nH]cc(C#N)c12	1.84	2.34	1.67	1.89	2.04	2.09
N#CCCCSC(=N)N [Kevetrin hydrochloride]	1.5	0.842	1.04	0.849	0.473	0.902

SMILES	Euclidean distance (786-O)	Euclidean distance (A549)	Euclidean distance (DU145)	Euclidean distance (FB)	Euclidean distance (HEPG2)	Euclidean distance (OVCAR4)
CCn1cc(C(=O)O)c(=O)c2cc(F)c(N3CCNC(C)C3)c(F)c21 (stereo not drawn) [Lomefloxacin HCl]	0.907	0.839	0.681	0.822	0.796	0.657
CC(/C=C/C(=O)NO)=C\[C@@H](C)C(=O)c1ccc(N(C)C)cc1 [Trichostatin A]	3.62	4.26	3.19	4.05	3.58	3.53
CCS(=O)(=O)N1CC(CC#N)(n2cc(-c3ncnc4[nH]ccc34)cn2)C1	1.86	0.875	1.45	1.57	0.589	0.899
COCCNCc1ccc(-c2cc3nccc(Oc4ccc(NC(=O)C5(C(=O)Nc6ccc(F)cc6)CC5)cc4F)c3s2)nc1 [Sitravatinib (MGCD516)]	5.08	4.94	5.04	5.24	4.74	4.64
C[C@@H](O)[C@H]1C(=O)N2C(C(=O)O)=C(SCCNC=N)C[C@H]12 [Imipenem]	0.957	1.45	0.986	0.737	0.883	0.789
Cc1ccc(NC(=O)c2cccc(N(C)C)c2)cc1NC(=O)c1ccc(O)cc1	2.67	2.66	2.38	2.03	1.55	2.26
COc1cc2c3cc1Oc1c(OC)c(OC)cc4c1[C@@H](Cc1ccc(O)c(c1)Oc1ccc(cc1)C[C@@H]3N(C)CC2)N(C)CC4 [Berbamine]	2.93	3.17	2.1	3.91	2.29	2.64
CN(C)Cc1ccc(-c2nc3cccc4c3n2CCNC4=O)cc1	1.75	1.77	1.51	1.3	1.62	1.41
Cn1c(=O)n(-c2ccc(C(C)(C)C#N)cc2)c2c3cc(-c4cnc5ccccc5c4)ccc3ncc21 [BEZ235 (NVP-BEZ235. Dactolisib)]	3.77	3.79	1.66	2.82	0.961	4.78
C[N+]1(C)[C@@H]2C[C@@H](OC(=O)C(O)(c3cccs3)c3cccs3)C[C@H]1[C@@H]1O[C@@H]12 [Tiotropium Bromide hydrate]	1.26	0.676	0.73	1.02	0.978	0.837
O=C(Nc1ccc(OC(F)(F)F)cc1)c1sccc1NCc1ccnc2ccccc12	1.19	2.11	1.25	1.38	0.977	1.41
O=C1Nc2ccccc2/C1=C1/Nc2ccccc2C1=O [Indirubin]	1.05	1.12	0.786	0.965	1.58	1.03
Cc1ccc(C)c(OCCCC(C)(C)C(=O)O)c1 [Gemfibrozil]	1.23	0.801	1.51	1.06	1.97	1.02
CCN(CC)Cc1cc(Nc2ccnc3cc(Cl)ccc23)ccc1O [Amodiaquine]	2.2	2.16	1.37	3.19	2.51	2.02
CC(C)(Oc1ccc(C(=O)c2ccc(Cl)cc2)cc1)C(=O)O [Fenofibric acid]	0.559	1.24	0.978	1.59	0.698	0.976
O=C1CN(/N=C/c2ccc(-c3ccc([N+](=O)[O-])cc3)o2)C(=O)N1 [Dantrolene sodium hemiheptahydrate]	0.731	0.894	1.67	1.21	0.638	1.31
[O-][n+]1cccc(-c2nc3c(Cl)cccc3cc2[C@@H](Nc2ncnc3cccnc23)C(F)(F)F)c1 [Seletalisib (UCB-5857)]	1.2	0.825	1.4	1.69	1.73	2.03
C=CC(=O)Nc1cccc(Oc2nc(Nc3ccc(N4CCN(C)CC4)cc3)nc3ccsc23)c1	4.18	3.94	2.73	3.64	3.85	3.57
O=C1NC(=O)C(c2ccccc2)(c2ccccc2)N1 [Phenytoin]	0.857	0.495	1	1.34	0.945	0.752
CCCCOc1ccc(C(=O)CCN2CCCCC2)cc1 [Dyclonine HCl]	1.45	0.937	1.42	0.997	1.96	0.828
CC/C(=C(/CC)c1ccc(O)cc1)c1ccc(O)cc1 [Diethylstilbestrol]	0.795	0.688	0.96	0.826	0.721	0.682
O=C(O)CCC(=O)OC[C@@H](NC(=O)C(Cl)Cl)[C@H](O)c1ccc([N+](=O)[O-])cc1 [Chloramphenicol sodium succinate]	1.83	1.28	0.814	0.919	0.53	1.07
CN1CCC(NC(=O)c2cc(-c3c(O)cc(O)cc3Oc3ccc([N+](=O)[O-])cc3)on2)CC1	2.95	3.28	3.66	3.37	5.17	3.04
CCCCOc1cc(C(=O)NCCN(CC)CC)c2ccccc2n1 [Dibucaine HCl]	1.45	1.68	1.23	1.07	1.52	1.07
